Experimental findings from PubChem BioAssay are described below.

Usually inhibition stands for the change of the read-out against control, counted positive when it falls.

Values without a mark were called inactive. For some of these results: Measured potencies and affinities stand elsewhere. The source made the active and inactive calls. Unless noted, no rule for the calls is given here.

A short description of test [1]: antimalarial activity against Dd2 strain (AID 2302;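 active = growth inhibition above 50% at the single 2 µM test dose, taken to imply half-maximal potency below 2 µM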;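 also: 0% = DMSO untreated growth and 100% = chloroquine plus artemisinin killed control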). The conditions noted are these: P. falciparum Dd2 in RBCs, LDH growth readout, 72 h; at 2 µM; hits give high values.
A short description of test [2]: HepG2 cytotoxicity, primary screen, cytotoxicity control for P. falciparum antimalarial project, cell-based, ATP luminescence (AID 2303;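 active = inhibition above 50%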;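 also: 0% = DMSO wells and 100% = digitonin-killed cells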). The conditions noted are these: HepG2 viability, 24-48 h, at 10 µM, hits give high values.
Test [3] deals with L-lactate dehydrogenase (Plasmodium falciparum (isolate CDC / Honduras)) (UniProt Q27743). The test is described as follows: PfLDH activity inhibition – cell lysate, 3D7 strain, counter-screen for P. falciparum growth inhibition project (AID 2304).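 Also: 0% = vehicle and 100% = reference inhibitor.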 Conditions: P. falciparum 3D7 crude extract, LDH APAD/NBT absorbance; at 2 µM; hits give high values. A general note: The purpose of a counterscreen is to sort out artefacts and off-target activity.

The nature of test [4]: inhibition of 3D7 malaria parasite growth – strain 3D7 (AID 2306).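 Also: 0% = DMSO wells and 100% = chloroquine plus artemisinin control wells.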 The conditions noted are these: P. falciparum 3D7 erythrocytic growth, LDH absorbance, 72 h; at 2 µM; hits give high values.
Test [5] has as its target Calcium-dependent protein kinase 1 (Plasmodium falciparum (isolate 3D7)) (UniProt P62344). Kind of test: PfCDPK1 kinase inhibitors, biochemical, TCAMS library (AID 1159585; cut-off not given, nearly all actives have IC50 up to about 0.98 µM;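 also: inhibitors leave more ATP so luminescence rises with inhibition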). Conditions: recombinant PfCDPK1, Kinase-Glo ATP depletion luminescence. (In general: Kinase-Glo reads ATP consumption through a luciferase reaction.)
Test [6] addresses Plasmodium falciparum protein kinase 6 (PK6, PF3D7_1337100) (UniProt Q8IDW1). The test is described as follows: PfPK6 kinase inhibitors, biochemical, TCAMS library (AID 1159586). The conditions noted are these: recombinant PfPK6, Kinase-Glo ATP depletion luminescence.
Test [7] addresses Protein kinase 7 (PK7), Plasmodium falciparum 3D7 (PF3D7_0213400) (UniProt Q7YTF7). The test is described as follows: inhibition of Plasmodium PK7 catalytic activity – biochemical, TCAMS antimalarial set, Kinase-Glo luminescence (AID 1159587). The conditions noted are these: recombinant PfPK7, Kinase-Glo ATP depletion luminescence.
Test [8] deals with Calcium-dependent protein kinase 4 (Plasmodium falciparum (isolate 3D7)) (UniProt Q8IBS5). Kind of test: PfCDPK4 kinase inhibitors, biochemical, TCAMS library (AID 1159588; cut-off not given, nearly all actives have IC50 up to about 0.91 µM). The conditions noted are these: recombinant PfCDPK4, Kinase-Glo ATP depletion luminescence.
Sequence of Calcium-dependent protein kinase 4 (Plasmodium falciparum (isolate 3D7)) (Q8IBS5 whole entry, looked up): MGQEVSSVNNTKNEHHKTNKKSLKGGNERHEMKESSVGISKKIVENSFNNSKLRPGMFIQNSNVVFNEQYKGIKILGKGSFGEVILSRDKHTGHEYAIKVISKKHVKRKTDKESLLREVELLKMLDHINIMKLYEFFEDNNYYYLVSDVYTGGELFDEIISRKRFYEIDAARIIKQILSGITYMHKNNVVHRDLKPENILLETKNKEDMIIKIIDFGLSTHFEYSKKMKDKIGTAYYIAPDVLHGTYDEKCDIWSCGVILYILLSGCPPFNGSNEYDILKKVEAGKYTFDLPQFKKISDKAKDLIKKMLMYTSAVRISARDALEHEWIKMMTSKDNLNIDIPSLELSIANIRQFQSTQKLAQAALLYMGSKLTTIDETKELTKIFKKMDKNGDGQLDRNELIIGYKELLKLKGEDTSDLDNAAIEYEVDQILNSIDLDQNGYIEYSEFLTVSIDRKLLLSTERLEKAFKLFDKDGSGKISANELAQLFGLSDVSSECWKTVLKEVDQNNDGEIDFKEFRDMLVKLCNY

Sequence of Plasmodium falciparum protein kinase 6 (PK6, PF3D7_1337100) (Q8IDW1 1-305): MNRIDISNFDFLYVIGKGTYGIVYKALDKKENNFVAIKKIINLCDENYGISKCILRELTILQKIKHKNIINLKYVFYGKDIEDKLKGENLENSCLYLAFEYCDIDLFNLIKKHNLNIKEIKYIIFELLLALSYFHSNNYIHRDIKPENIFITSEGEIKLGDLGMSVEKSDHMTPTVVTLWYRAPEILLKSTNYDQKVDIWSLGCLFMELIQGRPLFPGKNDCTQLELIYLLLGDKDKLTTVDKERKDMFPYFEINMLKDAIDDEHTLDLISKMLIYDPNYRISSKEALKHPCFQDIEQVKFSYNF
Sequence of Calcium-dependent protein kinase 1 (Plasmodium falciparum (isolate 3D7)) (P62344 whole entry, looked up): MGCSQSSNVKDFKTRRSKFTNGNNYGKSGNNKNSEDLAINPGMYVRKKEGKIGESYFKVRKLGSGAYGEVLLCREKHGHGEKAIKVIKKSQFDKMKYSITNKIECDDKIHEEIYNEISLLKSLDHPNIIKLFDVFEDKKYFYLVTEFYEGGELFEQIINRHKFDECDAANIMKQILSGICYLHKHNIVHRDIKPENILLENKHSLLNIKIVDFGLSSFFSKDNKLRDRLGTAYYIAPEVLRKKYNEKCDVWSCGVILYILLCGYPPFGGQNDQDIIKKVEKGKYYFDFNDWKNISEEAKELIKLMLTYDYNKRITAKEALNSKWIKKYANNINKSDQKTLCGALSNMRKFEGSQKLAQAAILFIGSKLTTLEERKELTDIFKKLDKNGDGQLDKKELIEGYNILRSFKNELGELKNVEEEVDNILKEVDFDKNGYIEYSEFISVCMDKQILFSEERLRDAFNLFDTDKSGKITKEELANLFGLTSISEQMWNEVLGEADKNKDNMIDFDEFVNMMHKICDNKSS
Sequence of L-lactate dehydrogenase (Plasmodium falciparum (isolate CDC / Honduras)) (Q27743 whole entry, looked up): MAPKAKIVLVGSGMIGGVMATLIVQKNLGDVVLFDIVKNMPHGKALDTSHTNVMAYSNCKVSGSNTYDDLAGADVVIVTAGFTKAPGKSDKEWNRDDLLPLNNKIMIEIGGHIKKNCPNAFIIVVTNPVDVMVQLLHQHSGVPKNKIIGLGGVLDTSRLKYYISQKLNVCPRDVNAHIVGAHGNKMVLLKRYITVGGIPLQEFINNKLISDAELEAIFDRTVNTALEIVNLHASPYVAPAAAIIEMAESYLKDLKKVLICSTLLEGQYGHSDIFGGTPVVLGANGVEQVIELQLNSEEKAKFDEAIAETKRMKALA
Sequence of Protein kinase 7 (PK7), Plasmodium falciparum 3D7 (PF3D7_0213400) (Q7YTF7 1-343): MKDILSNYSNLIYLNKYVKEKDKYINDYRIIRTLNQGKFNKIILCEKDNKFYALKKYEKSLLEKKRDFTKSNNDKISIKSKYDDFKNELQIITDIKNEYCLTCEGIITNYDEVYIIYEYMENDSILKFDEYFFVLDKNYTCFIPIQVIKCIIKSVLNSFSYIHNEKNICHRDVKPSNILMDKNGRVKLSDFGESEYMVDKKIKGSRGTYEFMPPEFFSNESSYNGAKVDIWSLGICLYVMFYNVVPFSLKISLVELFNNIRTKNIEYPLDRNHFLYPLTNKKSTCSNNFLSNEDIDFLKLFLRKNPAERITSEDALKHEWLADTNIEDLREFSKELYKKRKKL

With `Cc1cc(Nc2ccccc2)nc(Nc2ccccc2C)n1`, the values for the growth inhibition in test [1] and in test [4] were 27% and 85% (active), respectively. For the same molecule, the inhibition in test [2] was 8%; in test [3], 5%. In addition, the result in test [5], in test [6], in test [7] and in test [8] was inactive.
Consider `O=C(/C=C/c1ccc(Cl)c(Cl)c1)N1CCC(NCc2c[nH]c3ccccc23)CC1`, for which the growth inhibition in test [1] is 4%; in test [4], 94% (active). For the same molecule, the inhibition in test [2] is 36%; in test [3], -2%. For the same molecule, the outcome in test [5], in test [6], in test [7] and in test [8] was inactive.
`CCCCNC(=O)[C@@H](NC(=O)c1ccc(O)c(-c2ccc(Cl)c(Cl)c2)c1)C(C)C`: the growth inhibition in test [1] is 98% (active); in test [4], 97% (active). The inhibition is -4% in test [2] and 2% in test [3]. For the same molecule, the result in test [5], in test [6], in test [7] and in test [8] was inactive.
For the molecule `O=[N+]([O-])c1cccc(NC(=S)N2CCCN(Cc3ccc(C(F)(F)F)cc3)CC2)c1`, the growth inhibition in test [1] is 49%; in test [4], 90% (active). The results for the inhibition in test [2] and in test [3] were 11% and 0%, respectively. The result in test [5], in test [6], in test [7] and in test [8] was inactive.
Regarding `Cc1c(-c2ccccc2)ccc2[nH]cc(CC#N)c12`, the growth inhibition in test [1] was 85% (active); in test [4], 95% (active). In addition, the inhibition in test [2] was 2%; in test [3] it was -2%. Moreover, the outcome in test [5], in test [6], in test [7] and in test [8] was inactive.
For `COc1ccc(-c2cccc(NC(=O)c3cccc(C#N)c3)c2)cc1CNC(C)C`, the figures for the growth inhibition in test [1] and in test [4] were 51% (active) and 101% (active), respectively. Also, the inhibition in test [2] was 22%; in test [3], 0%. Besides, the result in test [5], in test [6], in test [7] and in test [8] was inactive.
As for `CCCCCN1CCCCC(NS(=O)(=O)c2ccc(C(=O)Nc3cccc(C(F)(F)F)c3)cc2)C1` (stereo not given), the growth inhibition in test [1] was 2%; in test [4], 93% (active). Moreover, the inhibition in test [2] was 14%; in test [3], -2%. For the same molecule, the outcome in test [5], in test [6], in test [7] and in test [8] was inactive.
Take `COC(=O)c1ccc(C2OC3(C(=O)c4ccccc4C3=O)C(OC)=C2Cl)cc1C(C)=O` (stereo not given): the results for the growth inhibition in test [1] and in test [4] were 85% (active) and 99% (active), respectively. Moreover, the inhibition was -3% in test [2] and -2% in test [3]. The outcome in test [5], in test [6], in test [7] and in test [8] was inactive.
Consider `O=C(Nc1ccc(OC2CCN(Cc3ccccc3)C2)c(Cl)c1)c1ccsc1` (stereo not given), for which the growth inhibition in test [1] was 75% (active); in test [4], 93% (active). Further, the figures for the inhibition in test [2] and in test [3] were 12% and 1%, respectively. The result in test [5], in test [6], in test [7] and in test [8] was inactive.
For the molecule `Cn1c(NCc2cc(F)cc3c2OCOC3)nc2cc(Nc3ccnc(Nc4cccc(CS(C)(=O)=O)c4)n3)ccc21`, the growth inhibition in test [1] is 100% (active); in test [4], 102% (active). The inhibition in test [2] was -14%; in test [3] it was -1%. Moreover, the outcome in test [5], in test [6], in test [7] and in test [8] was inactive.
As for `CCCOc1cc(NC(=O)Nc2ccnc3ccccc23)cc(OCCC)c1`, the growth inhibition was 98% (active) in test [1] and 102% (active) in test [4]. For the same molecule, the inhibition is 6% in test [2] and -1% in test [3]. The result in test [5], in test [6], in test [7] and in test [8] was inactive.
Regarding `O=C(Nc1ccc2c(c1)CCN(C1CCC1)CC2)c1cn(-c2ccccc2)nc1-c1ccccc1`, the figures for the growth inhibition in test [1] and in test [4] were 10% and 103% (active), respectively. Further, the results for the inhibition in test [2] and in test [3] were 38% and 3%, respectively. In addition, the outcome in test [5], in test [6], in test [7] and in test [8] was inactive.
As for `Cc1cccc2[nH]c(-c3ccc(-c4ccc(CNCCCN5CCCC5=O)cc4)s3)nc12`, the growth inhibition was 43% in test [1] and 101% (active) in test [4]. Further, the inhibition in test [2] was 17%; in test [3], 2%. The result in test [5], in test [6], in test [7] and in test [8] was inactive.
Turning to `Cc1cnc(CN(Cc2ccc(-c3ccc(CNCCc4ccc(S(C)(=O)=O)cc4)cn3)cc2)C(=O)c2nn(-c3ccccc3)nc2C)cn1`, the results for the growth inhibition in test [1] and in test [4] were 21% and 84% (active), respectively. For the same molecule, the values for the inhibition in test [2] and in test [3] were 11% and 0%, respectively. Besides, the outcome in test [5], in test [6], in test [7] and in test [8] was inactive.
For `Cc1cccc(Nc2nccc(NCC(O)c3ccc(C(F)(F)F)cc3)n2)c1` (stereo not given), the growth inhibition in test [1] was 54% (active); in test [4], 101% (active). Moreover, the inhibition in test [2] was 11%; in test [3], 0%. For the same molecule, the outcome in test [5], in test [6], in test [7] and in test [8] was inactive.
With `CN1C(=O)C(=O)N(CCCCCON=C(N)N)C1=S`, the growth inhibition in test [1] is 1%; in test [4], 101% (active). Further, the inhibition was 21% in test [2] and -1% in test [3]. For the same molecule, the result in test [5], in test [6], in test [7] and in test [8] was inactive.
Turning to `CCNc1cc(C)nc(Nc2ccc(NS(=O)(=O)c3cc(OC)ccc3OC)cc2)n1`, the results for the growth inhibition in test [1] and in test [4] were 36% and 100% (active), respectively. For the same molecule, the inhibition in test [2] was 56% (active); in test [3], -1%. In addition, the outcome in test [5], in test [6], in test [7] and in test [8] was inactive.
With `CCCCN1CCN(c2cc(NS(=O)(=O)c3ccc(C(=O)Nc4ccc(C(F)(F)F)cc4)cc3)ccc2OC)CC1`, the values for the growth inhibition in test [1] and in test [4] were 20% and 99% (active), respectively. The inhibition is 17% in test [2] and -3% in test [3]. The outcome in test [5], in test [6], in test [7] and in test [8] was inactive.
As to `O=C(/C=C/c1ccc(Cl)c(Cl)c1)NCCCCCN1CCCC(CNC(=O)/C=C/c2ccccc2)C1` (stereo not given), the growth inhibition in test [1] is 6%; in test [4] it was 98% (active). The inhibition in test [2] was 37%; in test [3] it was -7%. The outcome in test [5], in test [6], in test [7] and in test [8] was inactive.
For the molecule `CC(C)C[C@H](NC(=O)c1cc2ccccc2s1)C(=O)N[C@H]1CCN(Cc2ccc(I)c(OCCN3CCCC3)c2)C1`, the growth inhibition in test [1] is 88% (active); in test [4] it was 92% (active). Also, the inhibition in test [2] is 3%; in test [3] it was -1%. Further, the outcome in test [5], in test [6], in test [7] and in test [8] was inactive.
